# Results as given in ChEMBL document CHEMBL3988442, “University of Dundee, Small-Polar-MMV Screening Library” (2021).
# Key:
# [1] = target: T1, Aspartate--tRNA(Asp/Asn) ligase (Mycobacterium tuberculosis (strain ATCC 25618 / H37Rv)) (UniProt P9WFW3); assay: Assay for Asp RNA synthetase-1 from Mycobacterium tuberculosis; format: functional; parameters: scale not given: direction of the effect not stated beside the values; details: 30 µM; further: in the data most compounds retested in dose-response had high values
# T1 sequence (whole entry): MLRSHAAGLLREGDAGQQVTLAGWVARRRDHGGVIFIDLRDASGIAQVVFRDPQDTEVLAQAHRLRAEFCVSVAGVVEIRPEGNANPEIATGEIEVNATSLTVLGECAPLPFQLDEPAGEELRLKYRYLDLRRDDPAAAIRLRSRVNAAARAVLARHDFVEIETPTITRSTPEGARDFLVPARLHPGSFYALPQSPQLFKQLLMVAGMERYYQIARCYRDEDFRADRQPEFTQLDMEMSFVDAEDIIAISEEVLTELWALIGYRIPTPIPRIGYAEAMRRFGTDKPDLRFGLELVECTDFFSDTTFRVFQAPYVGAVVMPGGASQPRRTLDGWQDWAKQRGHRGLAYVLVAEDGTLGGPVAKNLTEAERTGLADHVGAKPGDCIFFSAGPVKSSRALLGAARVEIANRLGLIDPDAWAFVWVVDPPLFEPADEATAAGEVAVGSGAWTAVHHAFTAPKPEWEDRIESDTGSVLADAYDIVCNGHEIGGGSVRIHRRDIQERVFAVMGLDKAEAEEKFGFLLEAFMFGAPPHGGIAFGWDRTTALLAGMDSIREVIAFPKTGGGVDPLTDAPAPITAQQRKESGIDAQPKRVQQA
# [2] = target: Shiga toxin 2 (Escherichia coli O157:H7) (UniProt P09385+P09386); assay: E. coli 0.157:H7 Shiga Toxin SOP - stx2 screening assay; format: functional; parameters: scale not given: direction of the effect not stated beside the values; details: 30 µM
Structure (SMILES),Percent Effect [1],Percent Effect [2]
Cc1cc2nc(SCC(=O)N3CCCC3)n(-c3ccccc3)c(=O)c2[nH]1,15.3%,-24.4%
Cc1nocc1C(=O)N1CCc2c(CN(C)C(C)C)n[nH]c2C1,0.866%,3.98%
O=c1[nH]c2c(c(=O)n1C1CCCCC1)CCC2Nc1ccccc1 (stereo unspecified),3.05%,1.28%
CC(O)CNC(=O)NCc1cccnc1OC1CCCC1 (stereo unspecified),-4.34%,-12.4%
O=C(Cc1ccccn1)N1CCc2nc(-c3cnccn3)nc(O)c2C1,-2.49%,4.64%
COc1ncccc1NC(=O)N(Cc1ccc(C)o1)C1CC1,-0.455%,12.1%
CCS(=O)(=O)CCN1CCCC1c1noc(C2CC2)n1 (stereo unspecified),-2.94%,-0.711%
CCOc1cc(F)ccc1NS(=O)(=O)c1cc(C)c(C(=O)O)s1,1.85%,-9.96%
CC(=O)N1CC(=O)N(c2ccccc2)CC12CCN(Cc1cccs1)C2 (stereo unspecified),2.3%,-33.9%
CN(C)CCCn1ccnc1C1CCCN(c2cc(N)ncn2)C1 (stereo unspecified),-0.232%,1.04%
CCc1nnc(CN(C)c2nc(C(C)C)nc3c2cnn3C)o1,5.74%,-7.55%
CC(O)CN(CC(=O)NC(=O)NC1CC1)c1ccccc1 (stereo unspecified),-1.82%,4.59%
O=C(c1ccccc1-n1cccn1)N1CCCN(c2cccnn2)CC1,0.98%,33%
O=C(CO)N1CCc2onc(Cn3cccn3)c2C1,-1.21%,7.04%
Cc1cnc(CN2CCOC(CNc3cccnn3)C2)cn1 (stereo unspecified),-2.97%,6.13%
CCOc1ccc(Cl)c(C(=O)N2CCN(CCO)CC2)n1,0.455%,15.7%
O=C(c1cscn1)N1CCC[C@]2(C[C@H](OCC3CC3)CO2)C1,3.34%,-17.4%
Cc1cc(C)nc(Nc2cccc(C3CCCN(C)C3)n2)n1 (stereo unspecified),-3.29%,1.38%
CC(C)(C)C(=O)NCCn1ccc(-c2ccncc2)n1,-3.08%,-20%
Cc1cc(C)n(C2CCCN(C(=O)c3c(C)c(C)n[nH]c3=O)C2)n1 (stereo unspecified),-2.4%,2.19%
Cn1cc(C(=O)NC2CCN(Cc3ccn(C)c(=O)c3)CC2)cn1,1.68%,-28%
CC(C)c1nc(N2CC(N3CCCCC3C)C2)c2cnn(C)c2n1 (stereo unspecified),-2.71%,-37.8%
Cc1nc(C)n(CC2CN(Cc3cccnc3)CCO2)n1 (stereo unspecified),5.17%,26.5%
